Results on 21 molecules are retold here after the supplement of paper PMC11060735.

Values joined by “and” are separate entries in the source; they are usually repeats but may differ in a detail not shown here. Identical values can stand only once. Counter-ions that a name gives are not always drawn. Hit rate of the full screen: of about 1,800 compounds, about 50 (3%) showed activity. The list comes from a sample in which actives are over-represented; it also holds similar structures and randomly drawn compounds. Unmarked numbers belong to inactive results.

This experiment has as its system mouse p16Ink4a+/- lung fibroblasts (INKBRITE, bleomycin-injured). As to the kind of experiment: percentage of GFP+ (p16Ink4a+) fibroblasts among all cells in well; higher = less depletion of p16Ink4a+ cells, active = 20 or less. The note with it: 1 µM; 3 days.
Take `Cc1nn(-c2ccccc2)c(C)c1/C=N/N1CCN(Cc2ccccc2)CC1`: the “percentage of GFP+” value is 48.6%.
In the case of `CO/C(O)=C1\C(C)=NC(C)=C(C(=O)O[C@@H]2CCCN(Cc3ccccc3)C2)[C@@H]1c1cccc([N+](=O)[O-])c1` [Benidipine], the “percentage of GFP+” value was 41.8%.
The figure for `CN1CCc2c(c3ccccc3n2Cc2ccc(C(=O)NO)cc2)C1` [Tubastatin A HCl] is 53.9% and 45%; for `C#Cc1cccc(Nc2ncnc3cc(OCCOC)c(OCCO)cc23)c1` it is 54.2%; for `COc1cc(C(=O)NS(=O)(=O)c2ccccc2C)ccc1Cc1cn(C)c2ccc(NC(=O)OC3CCCC3)cc12` [Zafirlukast] it is 47.1%.
`O=C(Nc1ccc(OC(F)(F)F)cc1)c1sccc1NCc1ccnc2ccccc12`: the “percentage of GFP+” value was 30.4%.
`CC(C)C[C@H](NC(=O)[C@H](Cc1ccccc1)NC(=O)c1cnccn1)B(O)O` [Bortezomib]: the “percentage of GFP+” value is 5.29% (active).
As to `CN(C)CCN(Cc1ccccc1)c1ccccn1` [Tripelennamine], the “percentage of GFP+” value is 45.6%.
On to `CCCc1cc(C)nc(O)c1CNC(=O)c1cc(-c2ccc(N3CCN(C(C)C)CC3)nc2)cc2c1cnn2C(C)C`, for which the “percentage of GFP+” value was 39.6%.
Under `CCCSc1nc(N[C@@H]2C[C@H]2c2ccc(F)c(F)c2)c2nnn([C@@H]3C[C@H](OCCO)[C@@H](O)[C@H]3O)c2n1` [Ticagrelor] stands 30.8%.
In the case of `Nc1cccc2c1CN(C1CCC(=O)NC1=O)C2=O` (stereo unspecified) [Lenalidomide], the “percentage of GFP+” value was 46%.
Under `CS(=O)(=O)N1CCN(Cc2cc3nc(-c4cccc5[nH]ncc45)nc(N4CCOCC4)c3s2)CC1` stands 36.8%; under `CC(C)[C@H](C(=O)Nc1ccc(C(=O)NO)cc1)c1ccccc1`, 9.62% (active); under `CC(C)n1c(/C=C/[C@@H](O)C[C@@H](O)CC(=O)O)c(-c2ccc(F)cc2)c2ccccc21` [Fluvastatin], 19.7% (active).
Under `O=C1c2c(O)cccc2[C@H]([C@@H]2O[C@H](CO)[C@@H](O)[C@H](O)[C@H]2O)c2cc(CO)cc(O)c21` [Aloin] stands 20.8%; under `Cn1c(N2CCCCS2(=O)=O)nc(C(=O)NCc2ccc(F)cc2)c(O)c1=O`, 26.4%.
In the case of `O=C(/C=C\n1cnc(-c2cc(C(F)(F)F)cc(C(F)(F)F)c2)n1)N1CC(F)(F)C1`, the “percentage of GFP+” value is 24.1%.
In the case of `CCC[C@H](NC(=O)/C(C#N)=C/c1cccc(Br)n1)c1ccccc1` [Degrasyn], the “percentage of GFP+” value was 13.1% (active).
Under `C=CC(=O)Nc1cccc(Sc2nc(Nc3ccc(N4CCN(C)CC4)cc3)ncc2Cl)c1` stands 46.3%; under `Cc1cc(C2CCCCC2)n(O)c(=O)c1` [Ciclopirox], 29.6% and 35.5%.
On to `C=CC1=C(C(=O)O)N2C(=O)[C@@H](NC(=O)/C(=N\O)c3csc(N)n3)[C@H]2SC1` [Cefdinir], for which the “percentage of GFP+” value is 49.9%.
